Experimental findings from PubChem BioAssay (NCI) are described below.

Compounds without any hit were thinned out: in the full panel of roughly 83,000, 20% have a hit.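 Each cell line was grown in a 96-well plate and treated with one concentration of compound for 48 hours. Values below 10 were considered active.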 Unmarked numbers belong to inactive results. Calls of active or inactive are those of the source.

Assay in all cases: NCI-60 one-dose screen, 48 h (100 = growth as untreated, 0 = no growth, -100 = all killed)
One experiment concerns SK-MEL-2 melanoma. The following applies: 10 µM unless noted.
A further experiment has as its system EKVX NSCLC. The following applies: 10 µM unless noted.
For a further experiment, the system named is SN12C renal. The following applies: 10 µM unless noted.
The subject of another experiment is UO-31 renal. The following applies: 10 µM unless noted.
In a further experiment the test system is TK-10 renal. The following applies: 10 µM unless noted.
In another experiment the test system is ACHN renal. The following applies: 10 µM unless noted.
For the next experiment, the system named is CAKI-1 renal. The following applies: 10 µM.
The subject of the next experiment is A498 renal. The following applies: 10 µM unless noted.
The test system of the next experiment is CCRF-CEM leukemia. The following applies: 10 µM unless noted.
The next experiment relates to MOLT-4 leukemia. The following applies: 10 µM unless noted.
For a further experiment, the system named is SR leukemia. The following applies: 10 µM unless noted.
The subject of a further experiment is RPMI-8226 leukemia. The following applies: 10 µM unless noted.
A further experiment concerns OVCAR-8 ovarian. The following applies: 10 µM unless noted.
In a further experiment the test system is OVCAR-5 ovarian. The following applies: 10 µM unless noted.
In a further experiment the test system is OVCAR-4 ovarian. The following applies: 10 µM unless noted.
Another experiment relates to IGROV1 ovarian. The following applies: 10 µM unless noted.
Another experiment has as its system OVCAR-3 ovarian. The following applies: 10 µM unless noted.
The next experiment has as its system HS 578T breast. The following applies: 10 µM unless noted.
Another experiment deals with NCI/ADR-RES ovarian. The following applies: 10 µM unless noted.
Another experiment has as its system SK-OV-3 ovarian. The following applies: 10 µM unless noted.

As for `O=C(NNc1nc2cc(F)c(F)cc2n2cccc12)c1ccncn1`, the growth was 29.8% in the experiment on SK-MEL-2 melanoma; 12.2% in the experiment with EKVX NSCLC; 26.2% in the experiment with SN12C renal; 20.7% in the experiment on UO-31 renal; 27.1% in the experiment on TK-10 renal; 14.1% in the experiment with ACHN renal. Also, the growth in the experiment on CAKI-1 renal is 17.2%; in the experiment with A498 renal, 46.5%; with CCRF-CEM leukemia, 7.72% (active); in the experiment with MOLT-4 leukemia, 8.93% (active); with SR leukemia it was 14.6%; with RPMI-8226 leukemia it was 16.9%. The growth in the experiment with OVCAR-8 ovarian is 17.5%; in the experiment on OVCAR-5 ovarian, 39%; in the experiment with OVCAR-4 ovarian, 3.66% (active); with IGROV1 ovarian it was 15.7%; with OVCAR-3 ovarian, 12.7%; in the experiment on HS 578T breast, 48.2%. In addition, the growth with NCI/ADR-RES ovarian is 5.95% (active).
As to `O=C1NC(=O)c2c1c1c3ccccc3ccc1c1[nH]c3ccccc3c21`, the growth in the experiment on SK-MEL-2 melanoma was -12.5% (active); in the experiment on EKVX NSCLC it was 11.1%; in the experiment on SN12C renal it was 17.3%; with UO-31 renal, -4.64% (active); with TK-10 renal, -4.05% (active); in the experiment with ACHN renal it was -2.53% (active). Also, the growth is 4.16% (active) in the experiment with CAKI-1 renal; -36.3% (active) in the experiment with A498 renal; 9.91% (active) in the experiment with CCRF-CEM leukemia; 3.16% (active) in the experiment on MOLT-4 leukemia; -9.49% (active) with SR leukemia; 1.6% (active) with RPMI-8226 leukemia. For the same molecule, the growth with OVCAR-8 ovarian is 6.43% (active); in the experiment with OVCAR-5 ovarian, 49.6%; in the experiment with OVCAR-4 ovarian, 25.8%; with SK-OV-3 ovarian, 2.2% (active); in the experiment with IGROV1 ovarian it was 9.53% (active); in the experiment with HS 578T breast it was 12.7%. Also, the growth in the experiment on NCI/ADR-RES ovarian is 0.105% (active).
With `NS(=O)(=O)c1ccc(Nc2nc(N/N=C/c3ccc([N+](=O)[O-])cc3)nc(Nc3ccccc3)n2)cc1`, the growth in the experiment with SK-MEL-2 melanoma is 18.2%; in the experiment with EKVX NSCLC it was 83.7%; in the experiment with SN12C renal it was 27.4%; in the experiment on UO-31 renal, 81.9%; in the experiment on TK-10 renal, 93.8%; in the experiment on ACHN renal, 82.6%. The growth in the experiment on CAKI-1 renal is 50.6%; in the experiment with A498 renal, 18.5%; in the experiment on CCRF-CEM leukemia it was 11.8%; in the experiment with MOLT-4 leukemia, 11.9%; with SR leukemia, 15.6%; in the experiment with RPMI-8226 leukemia, 43.3%. The growth with OVCAR-8 ovarian is 33.2%; in the experiment with OVCAR-5 ovarian it was 82%; in the experiment on OVCAR-4 ovarian, 55.8%; in the experiment with SK-OV-3 ovarian, 67.8%; in the experiment with IGROV1 ovarian, 52.1%; in the experiment on NCI/ADR-RES ovarian it was 93.3%.
For the molecule `O=C(NNc1nc2cc(F)c(F)cc2n2cccc12)c1cccnn1`, the growth is 19.3% in the experiment with SK-MEL-2 melanoma; 7.06% (active) in the experiment on EKVX NSCLC; 15.8% in the experiment with SN12C renal; 13.3% in the experiment on UO-31 renal; 39.5% in the experiment with TK-10 renal; 10.2% in the experiment with ACHN renal. In addition, the growth in the experiment with CAKI-1 renal is 11.8%; with A498 renal, 14.2%; with CCRF-CEM leukemia, 7.8% (active); in the experiment with MOLT-4 leukemia it was 7.86% (active); in the experiment with SR leukemia, 11.8%; with RPMI-8226 leukemia, 9.62% (active). The growth in the experiment with OVCAR-8 ovarian is 19.8%; in the experiment on OVCAR-5 ovarian, 42.5%; in the experiment with OVCAR-4 ovarian, 4.78% (active); in the experiment on IGROV1 ovarian, 14.4%; in the experiment with OVCAR-3 ovarian, 7.39% (active); in the experiment on HS 578T breast it was 29.3%. Besides, the growth with NCI/ADR-RES ovarian is -0.232% (active).
With `CCN(CC)CCN1C(=O)c2c(c3c4cc(Br)ccc4[nH]c3c3ccc4ccccc4c23)C1=O`, the growth in the experiment with SK-MEL-2 melanoma was 116%; in the experiment with EKVX NSCLC, -88.1% (active); in the experiment on SN12C renal, -71.4% (active); in the experiment with UO-31 renal it was -86.1% (active); in the experiment with TK-10 renal, -73% (active); in the experiment with ACHN renal it was -100% (active). In addition, the growth with CAKI-1 renal was 12.8%; with A498 renal, 57.6%; in the experiment on CCRF-CEM leukemia, 1.96% (active); with MOLT-4 leukemia it was -30.7% (active); in the experiment with SR leukemia it was -24.6% (active); with RPMI-8226 leukemia, -42.4% (active). Also, the growth with OVCAR-8 ovarian is -58.2% (active); with OVCAR-5 ovarian it was -95.2% (active); in the experiment with OVCAR-4 ovarian it was 36.6%; in the experiment with SK-OV-3 ovarian, 61.9%; in the experiment with IGROV1 ovarian it was -83.7% (active); in the experiment on HS 578T breast, -4.17% (active). The growth in the experiment with NCI/ADR-RES ovarian is -76.3% (active).
Turning to `O=C(NCCCCCCNC(=O)c1c2c(nc3ccccc13)-c1cccnc1SC2)c1c2c(nc3ccccc13)-c1cccnc1SC2`, the growth in the experiment on SK-MEL-2 melanoma was 5.25% (active); in the experiment with EKVX NSCLC, 49.1%; in the experiment on SN12C renal, 73.8%; in the experiment with UO-31 renal, 38.8%; in the experiment with TK-10 renal it was 145%; in the experiment on ACHN renal it was 65.8%. For the same molecule, the growth with CAKI-1 renal is 61.5%; in the experiment with A498 renal, 76.5%; with CCRF-CEM leukemia, 93.6%; with MOLT-4 leukemia it was 88.1%; in the experiment with SR leukemia it was 89.7%; in the experiment with RPMI-8226 leukemia it was 58.9%. Besides, the growth is 78.2% with OVCAR-8 ovarian; 57.9% with OVCAR-5 ovarian; 79.6% in the experiment with OVCAR-4 ovarian; 85.7% in the experiment with SK-OV-3 ovarian; 43.7% in the experiment with IGROV1 ovarian; 77.2% with NCI/ADR-RES ovarian.
Take `O=C(c1ccc(O)cc1)[C@@H]1[C@@H]2CCCN2[C@@]2(C(=O)N(C(=O)c3ccc(F)cc3)c3ccccc32)[C@H]1c1ccc(F)cc1`: the growth in the experiment on SK-MEL-2 melanoma is 110%; with EKVX NSCLC, 83.4%; with SN12C renal it was 87.3%; in the experiment on UO-31 renal, 60.4%; in the experiment with TK-10 renal, 143%; with ACHN renal, 90%. The growth was 70.1% with CAKI-1 renal; 82.5% in the experiment with A498 renal; 67.2% in the experiment on CCRF-CEM leukemia; 68% in the experiment on MOLT-4 leukemia; 60.8% in the experiment with SR leukemia; 75.6% with RPMI-8226 leukemia. Besides, the growth was 93.2% in the experiment on OVCAR-8 ovarian; 111% in the experiment with OVCAR-5 ovarian; 91.1% in the experiment on OVCAR-4 ovarian; 104% in the experiment with SK-OV-3 ovarian; 63.1% in the experiment with IGROV1 ovarian; 105% in the experiment on HS 578T breast. The growth in the experiment with NCI/ADR-RES ovarian is 98.8%.
For `C#C[C@]1(O)CC[C@H]2[C@@H]3CC=C4c5sc(Nc6ccncc6)nc5CC[C@]4(C)[C@H]3CC[C@@]21C`, the growth with SK-MEL-2 melanoma is -15% (active); with EKVX NSCLC it was -13.7% (active); in the experiment with SN12C renal, 44.1%; in the experiment on UO-31 renal, -61.8% (active); in the experiment on TK-10 renal it was 12%; in the experiment with ACHN renal it was 18.8%. For the same molecule, the growth in the experiment with CAKI-1 renal is -19.4% (active); in the experiment with A498 renal, -52.2% (active); in the experiment on CCRF-CEM leukemia, 4.46% (active); in the experiment with MOLT-4 leukemia, -18.3% (active); with SR leukemia, 4.33% (active); with RPMI-8226 leukemia, -26.6% (active). The growth in the experiment with OVCAR-8 ovarian was 51.4%; with OVCAR-5 ovarian, 38.6%; in the experiment on OVCAR-4 ovarian, 59.8%; in the experiment on SK-OV-3 ovarian, -38.1% (active); in the experiment on IGROV1 ovarian, 24.4%; in the experiment with HS 578T breast, -33.6% (active). For the same molecule, the growth in the experiment on NCI/ADR-RES ovarian is 33.1%.
